Drawing on PubChem BioAssay (EPA / NIEHS), this text covers outcome and AC50 for 40 compounds.

The source made the active and inactive calls. The calls were made as follows: active = hit-call score of the fitted dose curve at least 0.9, where 1 is the maximum; inactive = score below 0.9.

This test is described as follows: CCTE_Padilla_ZF_Score.General: CCTE's 144 Hour Post-fertilization zebrafish Assay Score for General Malformation, Padilla Lab (AID 2284411). On the procedure:
CCTE_Padilla_ZF_Phenotype_Score is a whole embryo, multiplexed assay using zebrafish ova exposed for 144 hours post fertilization on a 96-well plate.CCTE_Padilla_ZF_Score.General is one of one assay component(s) measured or calculated from the CCTE_Padilla_ZF_Phenotype_Score assay. It is designed to make measurements of zebrafish development as detected with brightfield microscopy of developing zebrafish embryos.Data from the assay component CCTE_Padilla_ZF_Score.General was analyzed into 1 assay endpoints. This assay endpoint, CCTE_Padilla_ZF_Score.General, was analyzed in the positive analysis fitting direction relative to DMSO as the negative control and baseline of activity. Using a type of viability reporter, gain-of-signal activity can be used to understand changes in developmentals as they relate to the whole embryo. To generalize the intended target to other relatable targets, this assay endpoint is annotated to the zebrafish development intended target family, where the subfamily is embryonic morphogenesis.
Zebrafish husbandry: Wild type adult zebrafish (Danio rerio; undefined outbred stock obtained from Aquatic Research Organisms, Hampton, NH, 03842) were housed in an AAALAC-approved animal facility at 28C with a 14:10 h light: dark cycle (lights on at 08:30 h). Adult fish (2-3 females per male; density = 15-20 adults per tank) were kept in one of several 9-liter (L) flow-through colony tanks (Aquaneering Inc., San Diego, CA). All adults in a colony tank were placed in a 2 L (static) breeding tank (Aquatic Habitats, Apopka, FL) one hour prior to light onset. Typically, adults from two to three colony tanks were mated on the same day. Two hours after light onset the adults were returned to the colony tank. All embryos were gathered from each breeder tank, pooled, and placed in a 28C water bath for 2 h, followed by two washes with 0.06% bleach (v/v) in 10% Hanks' Balanced Salt Solution (13.7 mM NaCl 0.54 mM KCl, 25 uM Na2HPO4, 130 uM CaCl2 100 um MgSO4 and 420 um NaHCO3,), hereafter referred to as Hanks' solution, for 5 min in order to remove any residual bacteria or fungi. Immediately following washing, the embryos were examined, and healthy embryos were separated from dead or unfertilized eggs and moved into fresh Hanks'. Chemical exposures: Zebrafish embryos were exposed in 96-well plates. Between 6- and 8-hours post fertilization (hpf), healthy embryos (with chorions) were transferred, one embryo per well, into 96 well (0.5 mL) microtiter plates (Cell Culture-Treated, Flat-Bottom Microplate 96 well [Corning Costar, Kennebunk, ME; Cat 09-761-145]) filled with 200 uL of Hanks' solution. A random number generator was used to assign the order in which the rows of embryos were plated in 96 well plates each week. After plating, the embryos were dosed with 0.8 uL of the chemical dosing solution then immediately sealed with AlumaSeal II (Excel Scientific Inc, Victorville, CA) to prevent volatilization of the chemicals, and then placed in a leakproof secondary container. These containers were placed in an incubator maintained on a 14:10 h light: dark cycle at 26C for rearing. On 5 dpf, live larvae were gently moved out of the plate with test chemicals and into a new 96 well mesh plate (Millipore Corp., Bedford, MA) with just the Hanks' solution. Once within the mesh well plate, the animals were rinsed with 400 uL of fresh Hanks' three times, and then the plates were covered with a non-adhesive material (Microseal A, BioRad, Hercules, CA), plate lid added, and then plate sides wrapped in Parafilm (PM992, Bermis Company, Neenah, WI), and returned to the incubator. […]
For `FC(F)(F)C(F)(F)C(F)(F)C(F)(F)C(F)(F)C(F)(F)C(F)(F)Br`, the compound was classed as inactive.

Take `FC(F)(F)C(F)(F)C(F)(F)C(F)(F)CCI`: the result was inactive.

For `OCC(F)(F)C(F)(F)C(F)(F)F`, the outcome was inactive.

In the case of `O=C(O)C(F)(F)C(F)(F)C(F)(F)F`, the outcome was inactive.

As for `C=CC(=O)OCC(F)(F)C(F)(F)C(F)(F)C(F)(F)COC(=O)C=C`, the outcome was inactive.

For the compound `NC(=O)C(F)(F)C(F)(F)C(F)(F)C(F)(F)F`, the outcome was inactive.

Take `O=C(O)C(F)(F)C(F)(F)C(F)F`: the call was inactive.

As a reminder, the AC50 is the concentration at which the activity in the assay is half-maximal. `Cc1ccc(S(=O)(=O)OCC(F)(F)C(F)(F)C(F)(F)C(F)(F)C(F)(F)C(F)F)cc1`: the concentration at half-maximal activity (AC50) was 8.85 µM (active).

Turning to `FC(F)(F)C(F)(F)C(F)(F)CI`, the compound was classed as inactive.

For `Oc1ccc(Nc2ccccc2)cc1`, the compound was called inactive.

As for `O=C(O)C(F)(OC(F)(F)C(F)(OC(F)(F)C(F)(OC(F)(F)C(F)(F)C(F)(F)F)C(F)(F)F)C(F)(F)F)C(F)(F)F` (stereo not given), the result was inactive.

Turning to `O=C(Cl)C(F)(F)C(F)(F)C(F)(F)C(F)(F)C(F)(F)C(F)(F)C(F)(F)C(F)(F)F`, the AC50 is 11.4 µM (active).

With `FC(F)(Br)C(F)(F)C(F)(F)C(F)(F)C(F)(F)C(F)(F)Br`, the result was inactive.

In the case of `O=C(O)C(F)(F)C(F)(F)C(F)(F)C(F)(F)C(F)(F)C(F)(F)C(F)(F)C(F)(F)C(F)(F)C(F)(F)C(F)(F)C(F)(F)C(F)(F)F`, the compound was classed as inactive.

For `FC(F)(F)C(F)(F)C(F)(F)N(C(F)(F)C(F)(F)C(F)(F)F)C(F)(F)C(F)(F)C(F)(F)F`, the outcome was inactive.

As to `N=C(N)C(F)(F)C(F)(F)C(F)(F)C(F)(F)C(F)(F)C(F)(F)C(F)(F)F`, the result was inactive.

In the case of `CCCCCCCCC(F)(F)C(F)(F)C(F)(F)C(F)(F)C(F)(F)C(F)(F)F`, the result was inactive.

Take `O=C(O)C=C(C(F)(F)F)C(F)(F)F`: the call was inactive.

Regarding `C=CC(F)(F)C(F)(F)C(F)(F)C(F)(F)C(F)(F)C(F)(F)C(F)(F)C(F)(F)F`, the outcome was inactive.

On to `FC(F)(F)C(F)(F)C(F)(F)C(F)(F)C(F)(F)C(F)(F)C(F)(F)C(F)(F)CCS`, for which the compound was called inactive.

Take `O=C(O)C(F)(F)C(F)(F)C(F)(F)C(F)(F)C(F)(F)C(F)(F)C(F)(F)C(F)(F)C(F)(F)C(F)F`: the AC50 was 15.8 µM (active).

Take `FC(F)(F)C(F)(F)C(F)(F)C(F)(F)C(F)(F)CCI`: the AC50 is 54.7 µM (active).

Take `O=S(=O)(OCCOC(F)(F)F)C(F)(F)F`: the compound was classed as inactive.

As for `OCC(F)(F)C(F)(F)C(F)(F)C(F)(F)C(F)(F)C(F)F`, the result was inactive.

In the case of `O=C(O)C(F)(OC(F)(F)C(F)(OC(F)(F)C(F)(F)C(F)(F)F)C(F)(F)F)C(F)(F)F` (stereo not given), the outcome was inactive.

As to `C=C(C)C(=O)OCCC(F)(F)C(F)(F)C(F)(F)C(F)(F)C(F)(C(F)(F)F)C(F)(F)F`, the outcome was inactive.

With `C=C(C)C(=O)OCC(F)(F)C(F)(F)C(F)(F)C(F)(F)C(F)(F)C(F)(F)C(F)(F)F`, the result was inactive.

As for `OCC(F)(F)C(F)(F)C(F)(F)C(F)F`, the outcome was inactive.

As to `OCCCC(F)(F)C(F)(F)C(F)(F)C(F)(F)C(F)(F)C(F)(F)C(F)(F)F`, the outcome was inactive.

`CCCCNc1ccccc1`: the compound was called inactive.

On to `O=P(O)(O)OCCC(F)(F)C(F)(F)C(F)(F)C(F)(F)C(F)(F)C(F)(F)F`, for which the outcome was inactive.

`CCO[Si](CCC(F)(F)C(F)(F)C(F)(F)C(F)(F)C(F)(F)C(F)(F)F)(OCC)OCC`: the compound was called inactive.

As for `CCCCCCCCCCCCCCCC[N+](C)(C)Cc1ccccc1`, the call was inactive.

As to `FC(F)(F)C(F)(F)C(F)(F)C(F)(F)C(F)(F)C(F)(F)C(F)(F)C(F)(F)F`, the result was inactive.

As for `OCCCC(F)(F)C(F)(F)C(F)(F)F`, the compound was classed as inactive.

`O=S(=O)(O)C(F)(F)C(F)(F)C(F)(F)C(F)(F)C(F)(F)C(F)(F)C(F)(F)F`: the AC50 was 16.6 µM (active).

`O=C(O)C(F)(F)C(F)(F)OC(F)(F)F`: the call was inactive.

Consider `CC(C)(C)C(=O)CC(=O)C(F)(F)C(F)(F)C(F)(F)F`, for which the AC50 is 26.4 µM (active).

Take `CCCCCCC(C)OC(=O)CCCCC(=O)OC(C)CCCCCC` (stereo not given): the result was inactive.

As for `C=CC(=O)OCC(F)(F)C(F)(F)C(F)(F)C(F)(F)C(F)(F)C(F)(F)C(F)(F)F`, the outcome was inactive.
